SENP7 block = blocks the human protease SENP7; AID 434973; Q9BQF6; recombinant SENP7, Z-RLRGG-aminoluciferin luminescence, 40 min; inhibition, % at 5 µM; 330,000 tested, 1.5% active;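 active means inhibition above about 50% at the single test dose, limit read from the data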;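 further: plate controls were DMSO with enzyme for no effect and no enzyme buffer wells for full effect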
SENP6 inh = SENP6 protease inhibition; 330,000 tested, 1.8% active; inhibition, % at 10 µM; AID 2599; Q9GZR1; Recombinant SENP6 catalytic domain, aminoluciferin luminescence;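 active means inhibition above about 50% at the single tested dose, limit read from the data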;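 further: plate controls were DMSO wells with enzyme for no effect and DMSO wells lacking enzyme for full effect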
Target sequence (Q9GZR1 628-1112 limits assumed): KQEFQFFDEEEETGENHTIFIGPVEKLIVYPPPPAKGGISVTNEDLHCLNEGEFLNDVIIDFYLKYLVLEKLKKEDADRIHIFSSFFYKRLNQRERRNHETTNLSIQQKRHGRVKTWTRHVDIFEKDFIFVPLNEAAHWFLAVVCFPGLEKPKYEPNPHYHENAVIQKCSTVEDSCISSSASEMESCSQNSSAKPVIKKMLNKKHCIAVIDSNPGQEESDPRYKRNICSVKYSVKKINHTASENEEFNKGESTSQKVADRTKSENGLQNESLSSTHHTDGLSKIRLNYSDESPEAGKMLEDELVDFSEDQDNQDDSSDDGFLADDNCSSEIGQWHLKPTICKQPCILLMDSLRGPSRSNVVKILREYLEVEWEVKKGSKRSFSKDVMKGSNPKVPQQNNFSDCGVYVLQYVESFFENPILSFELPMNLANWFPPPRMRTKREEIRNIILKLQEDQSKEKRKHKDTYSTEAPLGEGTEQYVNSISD
SENP8 block-1 = inhibitors of human SENP8 protease. recombinant SENP8, Nedd8 substrate fluorescence. Q96LD8. inhibition, % at 20 µM. 360,000 tested, 0.64% active; in the data active means inhibition mostly above about 40%, no sharp cut-off; inactive means mostly below about 27%
TRAIL sens C8 = caspase-8 TRAIL sensitization; NB7+C8 cells + TRAIL, ATPlite viability luminescence; inhibition (viability loss, TRAIL sensitization), % at 10 µM; 360,000 tested, 1% active; AID 624354;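 active means compounds causing at least 50% loss of cell viability in the single-dose screen, relative to plate controls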
SENP8 block-2 = SENP8 protease inhibition | Q96LD8 | purified SENP8, Z-RLRGG-aminoluciferin cleavage, luminescence | inhibition, % at 10 µM | 330,000 tested, 1.2% active; in the data active means inhibition above about 50%
PPC-1+TRAIL kill = compounds killing PPC-1 cancer cells with TRAIL present (potentiator screen, no TRAIL-free arm); PPC-1 cells + TRAIL, ATPLite viability luminescence; cell killing (% activity), % at 4 µM or 5 µM; 220,000 tested, 0.41% active;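 active means cell killing above 50% in the first pass at 4 µM, then a duplicate retest at 5 µM averaging 50% or more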;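 further: plate controls were cells with TRAIL plus DMSO for no effect and medium-only wells lacking cells for full effect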
* = called active by the depositor; . = not tested or not shown. Most compounds without a hit are left out; they make up all but 3% or so of the library.

SMILES	SENP7 block	SENP6 inh	SENP8 block-1	TRAIL sens C8	SENP8 block-2	PPC-1+TRAIL kill
CCN1C(=O)/C(=C2\C=Cc3ccccc3N2CC)SC1=S	9.4	-18.9	46.2*	-1.4	0.3	16.8
Cc1ccccc1-c1nnc(-c2cccs2)o1	55.1*	81.6*	-144.6	7.7	54.9*	9.7
CNC[C@H](Cc1ccccc1)NC[C@@H](Cc1cccc2ccccc12)NCCc1ccc(C)cc1	-1.5	-23.6	24.2	95.0*	-18.6	.
COc1ccc(C(=O)CN(C(=O)c2ccc(Cl)cc2)N2C(=O)C3CCCCC3C2=O)cc1 (stereo not given)	-9.0	-11.0	16.8	-1.2	-8.4	38.3
CNC[C@H](CC1CCCCC1)NC[C@H](Cc1ccccc1)NCCC12CC3CC(CC(C3)C1)C2	-2.0	-25.0	5.5	95.6*	6.6	.
O=C(C[C@H]1C[C@H](C(=O)N2CCCCC2)[C@@]2(CCc3ccccc3)c3[nH]c4ccc(Cl)cc4c3CCN2C1=O)NCCC1=CCCCC1	-6.0	.	0.1	54.6*	.	.
Cc1ccccc1-n1ncc2c1CC(C)(C)CC2NC(=O)CN1CCCC1=O (stereo not given)	-6.8	-9.1	-3.9	-6.9	-3.7	.
CC(C)CNC(=O)c1ccccc1NC(=O)/C=C/c1cccc([N+](=O)[O-])c1	-4.0	-5.7	14.3	-1.2	1.7	-3.6
CC(=O)c1c(C)[nH]c(C(=O)Nc2ccc(Cl)cc2)c1C	-12.4	-6.5	-10.8	-6.1	-9.1	.
O=C(OCC(=O)N(Cc1ccccc1)Cc1ccccc1)c1cccc(O)c1	6.1	-0.1	14.0	1.2	0.7	.
COC(=O)C[C@@H]1CC[C@@H](NS(=O)(=O)c2ccccc2OC)[C@@H](CO)O1	.	.	20.1	0.0	.	.
Cc1ccc(C2=NS(=O)(=O)N(C)C(C(=O)NCc3cccs3)=C2)cc1	-6.7	6.5	-42.3	55.8*	0.9	.
O=C1/C(=C\c2cc(Br)cc(Br)c2O)SC(=S)N1Cc1ccccc1	-5.3	12.9	40.5*	27.0	3.6	.
CCCCCc1cc(=O)oc2c(C(CCN3CCCC3)c3cc(OC)c(OC)c(OC)c3)c(OC)cc(OC)c12 (stereo not given)	2.8	-14.2	-154.2	53.2*	-6.6	10.8
O=C(COC(=O)c1cc(=O)c2ccccc2o1)NC1CCCC1	1.0	4.6	2.1	6.2	4.2	22.0
Cn1c(=O)c2c(SCC(=O)Nc3ccccc3F)nc(C3CC3)nc2n(C)c1=O	-12.7	-12.1	15.6	49.6*	-1.5	.
[O-][N+]1=c2ccc(Nc3ccccc3)cc2=NC12CCCCC2	.	.	86.5*	69.5*	.	11.2
CC1(C(=O)NCc2ccccn2)CCN1C(=O)Cc1ccc(Cl)cc1Cl (stereo not given)	.	.	11.2	6.1	.	.
O=C(Nc1nc2cc3c(cc2s1)OCCO3)c1ccc([N+](=O)[O-])o1	88.2*	86.8*	-21.5	68.7*	74.5*	.
CCOc1ccccc1C=C1SC(=S)N(CC)C1=O	.	.	35.6*	73.3*	.	.
CCn1c(C)nc2cc(C(=O)N/N=C/c3cccc(O)c3O)ccc21	0.7	-17.5	0.7	51.7*	-6.4	17.4
O=C(NCc1nnc2c(C(F)(F)F)cc(Cl)cn12)c1cccnc1	-12.8	-6.6	-7.2	-12.3	-5.9	.
COc1cc(/C=C2/C(=O)N(c3ccc(C)c(C)c3)N=C2C)cc([N+](=O)[O-])c1O	3.0	4.0	20.1	-8.8	-4.9	.
CN(C)c1ccc(C=Nc2ccc(N(C)C)cc2)cc1	22.6	22.1	4.9	-1.3	-16.5	18.4
Cc1ccc(CSc2nc3ccncc3n2CC(=O)Nc2cc(C)cc(C)c2)cc1	-1.6	-2.4	0.5	50.7*	3.0	19.2
CCN(C(=O)COC(=O)c1nn(-c2ccccc2)c(=O)c2ccccc12)C1CCS(=O)(=O)C1 (stereo not given)	-2.6	-6.3	0.5	0.1	2.2	-5.8
O=Nc1c(O)c2ccccc2c2ccccc12	.	.	16.1	91.9*	.	.
CC(NS(=O)(=O)c1cn(C)c(=O)n(C)c1=O)c1ccccc1 (stereo not given)	9.7	-16.9	3.3	-15.2	1.3	.
COc1ccc(Cl)cc1C(=O)Nc1ccc2c(c1)OCCO2	-12.1	-20.1	22.5	51.8*	-12.2	.
C(=N\Nc1nc2ccccc2[nH]1)/c1cccc2nccnc12	9.3	-25.3	11.9	26.3	-10.7	44.7

Screens as filed in PubChem.
